For eight compounds, growth results are on record in PubChem BioAssay (NCI).

The panel holds about 83,000 compounds, 20% with a hit somewhere; the sample as a whole holds those more often.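 Percent growth is the endpoint: 0 to 100 indicates growth inhibition (40 means 60% inhibition), 0 means no net growth, and negative values indicate cell death.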 Unmarked numbers belong to inactive results. Calls of active or inactive are those of the source. The calls were made as follows: active = growth percent below 10; inactive = the rest.

Common to all, as to experiment: NCI-60 one-dose screen, 48 h (100 = growth as untreated, 0 = no growth, -100 = all killed)
Common to all, as to details: 10 µM unless noted

Test [1] concerns SK-MEL-2 melanoma.
Test [2] deals with EKVX NSCLC.
For test [3], the system named is SN12C renal.
The subject of test [4] is UO-31 renal.
The test system of test [5] is TK-10 renal.
Test [6] has as its system ACHN renal.
Test [7] deals with CAKI-1 renal.
Test [8] deals with A498 renal.
Test [9] concerns CCRF-CEM leukemia.
The subject of test [10] is MOLT-4 leukemia.
The test system of test [11] is SR leukemia.
For test [12], the system named is RPMI-8226 leukemia.
The test system of test [13] is OVCAR-8 ovarian.
Test [14] concerns OVCAR-5 ovarian.
The test system of test [15] is OVCAR-4 ovarian.
In test [16] the test system is SK-OV-3 ovarian.
The subject of test [17] is IGROV1 ovarian.
Test [18] concerns OVCAR-3 ovarian.
Test [19] concerns HS 578T breast.
Test [20] relates to NCI/ADR-RES ovarian.

Consider `O=C(O)CC1S/C(=N/N=C/c2nc3ccccc3s2)NC1=O` (stereo not given), for which the growth in test [1] is 116%; in test [2], 54.7%; in test [3], 101%; in [4], 52.7%; in test [5], 104%; in test [6], 78.3%. Moreover, the growth in test [7] is 77.3%; in test [8], 155%; in test [9], 93%; in test [10], 95.2%; in [11], 79.8%; in [12], 88.8%. Moreover, the growth in test [13] is 98.5%; in [14], 123%; in test [15] it was 82.1%; in test [16], 122%; in test [17] it was 103%; in [18] it was 88.4%. Further, the figures for the growth in test [19] and in [20] were 90.9% and 99.3%, respectively.

On to `N#Cc1ccc(C(=O)CSc2nc3c(c(Nc4ccc(S(N)(=O)=O)cc4)n2)CCC3)cc1`, for which the growth in test [1] is 87.4%; in test [2], 49.8%; in test [3] it was 35.3%; in [4], 66.8%; in test [5], 55.2%; in test [6] it was 10.9%. For the same compound, the growth in test [7] is 39.1%; in test [8], 137%; in [9], 81.1%; in test [10] it was 73.3%; in test [11] it was 58.9%; in test [12], 79.2%. For the same compound, the growth in test [13] is 3.1% (active); in test [14], 70.8%; in test [15] it was 43.9%; in [16] it was 67.2%; in [17], 15.8%; in [18], 97.1%. Also, the growth in [19] is 26.1%; in [20], 53%.

As for `O=C(N/N=C/c1ccc(-c2cccc([N+](=O)[O-])c2)s1)c1[nH]c2ccc(Br)cc2c1-c1ccccc1`, the growth in test [1] was 84.4%; in [2] it was 94.7%; in test [3] it was 91.4%; in test [4], 82.1%; in test [5], 101%; in test [6] it was 87.3%. Besides, the growth in test [7] is 90.4%; in [8], 132%; in test [9], 91%; in test [10], 69.3%; in test [11], 69.9%; in test [12], 89.2%. Further, the growth is 95.9% in [13]; 106% in test [14]; 82.1% in [15]; 93.4% in test [16]; 102% in test [17]; 62.1% in test [18]. In addition, the growth in test [19] is 82.4%; in test [20], 105%.

Take `Cn1cc(-c2cc3nc(-c4cn(C)c5ncc(Br)cc45)cc(N)n3n2)c2cc(F)ccc21`: the growth in [1] was 88.8%; in test [2], 49%; in [3], 26.4%; in test [4] it was 20.3%; in [5], 16%; in [6] it was -7.44% (active). Further, the growth in test [7] is -3.51% (active); in test [8], 125%; in test [9] it was 5.26% (active); in test [10], 17.4%; in test [11] it was -23.7% (active); in test [12], 32.9%. For the same compound, the growth in test [13] was 10.5%; in test [14], 31.8%; in test [15], 3.36% (active); in test [16], 75%; in test [17], 19.8%; in test [18], 20.3%. Also, the growth in test [19] is 35%; in [20], 10.5%.

Regarding `O=C(CSc1nnc(-c2ccc(-c3nc4ccccc4[nH]3)cc2)o1)Nc1ccccc1`, the growth in test [1] is 91.4%; in [2], 93.9%; in test [3], 79.7%; in test [4] it was 104%; in [5] it was 106%; in test [6], 23.1%. Besides, the growth in test [7] is 86%; in test [8], 130%; in test [9], 59%; in test [10], 27.4%; in test [11], 34.1%; in [12], 56.5%. The growth is 31.5% in [13]; 86% in test [14]; 94% in test [15]; 84.7% in test [16]; 85% in test [17]; 92.2% in [18]. Besides, the growth was 70.9% in test [19] and 76.3% in test [20].

As to `COC(=O)c1cccc(Oc2ccc(NC(=O)Nc3cc(C(F)(F)F)ccc3F)cc2)c1`, the growth in test [1] is 73.1%; in test [2], 60.9%; in test [3], 75.7%; in test [4] it was 73.9%; in test [5], 88.5%; in test [6], 56.4%. For the same compound, the growth was 62.4% in [7]; 94.9% in [8]; 65% in test [9]; 64.7% in test [10]; 26.9% in [11]; 62.8% in test [12]. Further, the growth was 40.3% in [13]; 87.1% in test [14]; 55.4% in test [15]; 87.6% in test [16]; 56.7% in [17]; 78.5% in [18]. Also, the growth in test [19] was 4.44% (active); in test [20] it was 73.9%.

Consider `C[C@@H](Nc1c(C#N)cnc2ccc(-c3cnc4[nH]ncc4c3)cc12)c1ccccc1`, for which the growth in [1] was -24.8% (active); in [2] it was -31.9% (active); in [3], 11.3%; in test [4], 8.19% (active); in test [5], -6.48% (active); in test [6] it was 4.37% (active). The growth in [7] was 4.1% (active); in test [8] it was -40.2% (active); in test [9], 0.263% (active); in [10], -34.5% (active); in [11], -8.05% (active); in test [12], -1.82% (active). In addition, the growth in test [13] was 24.4%; in [14] it was 15.2%; in [15] it was 36.9%; in test [16], 19.5%; in test [17], -60.6% (active); in [18], 3.49% (active). For the same compound, the figures for the growth in test [19] and in test [20] were -19.5% (active) and 17.7%, respectively.

Regarding `CN(C(=O)CN1C(=O)/C(=C/c2ccco2)SC1=S)C1CCS(=O)(=O)C1` (stereo not given), the growth was 98.5% in [1]; 97.9% in test [2]; 104% in test [3]; 87.8% in test [4]; 122% in test [5]; 106% in test [6]. Moreover, the growth was 93.5% in [7]; 103% in test [8]; 80.3% in test [9]; 100% in test [10]; 84.8% in [11]; 98% in test [12]. The growth in test [13] was 96%; in test [14] it was 111%; in test [15] it was 106%; in test [16], 91.3%; in test [17], 116%; in test [18] it was 99.9%. Further, the growth is 111% in [19] and 96.4% in test [20].
